Compounds without any hit were thinned out: in the full panel of roughly 83,000, 20% have a hit.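 Note: values are percent growth. 100 is the growth of untreated cells, values between 100 and 0 indicate rising inhibition; between -100 and 0 indicates cell death.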 Values without a mark were called inactive. Calls of active or inactive are those of the source. The calls were made as follows: active = growth percent below 10; inactive = the rest.

This experiment concerns MDA-MB-468 breast. Put plainly: NCI-60 one-dose screen, 48 h (100 = growth as untreated, 0 = no growth, -100 = all killed). Conditions: 10 µM unless noted.
Consider `O=C(Nc1cccc(-n2cc(-c3ccncc3)c(-c3ccc(O)c(Cl)c3)n2)c1)Nc1cccc(C(F)(F)F)c1`, for which the growth was 18.5%.

With `Nc1c(C(=O)Nc2ccccc2)sc2nc3c(cc12)C(O)CCC3` (stereo not given), the growth was 51.6%.

In the case of `O=C(CCN1C(=O)/C(=C/c2ccccc2)SC1=S)N1CCOCC1`, the growth is 51.9%.

Regarding `COc1ccc(CCNC(=O)COc2cc3c(Nc4ccc(F)c(Cl)c4)ncnc3cc2OC)cc1OC`, the growth is -10.1% (active).

Turning to `CC1OC2CC(=O)OC2C2=C1C(=O)c1c(O)cccc1C2=O` (stereo not given), the growth is -73.4% (active).

Regarding `O=C1c2c(c3c4cccnc4[nH]c3c3ccc4ccccc4c23)C(=O)N1CCN1CCNCC1`, the growth was 87.1%.

`CCc1c(Nc2ccc(C)cc2)nc(N)[nH]c1=O`: the growth is 94.5%.

Consider `O=C(CSc1nc2c(n1Nc1ccccc1)-c1ccccc1SC2)Nc1nc(-c2ccc(Cl)cc2)cs1`, for which the growth is 59.1%.

In the case of `O=C(O)/C=C(\c1nc2ccc([N+](=O)[O-])cc2[nH]1)c1cc(Cl)ccc1O`, the growth is -2.53% (active).

With `Nc1ncnc2c1N=C(c1ccc(F)cc1)CC(c1sc(Cl)nc1Cl)N2` (stereo not given), the growth is 91.4%.

As to `Cn1c(=O)n(C)c2cc(CNCCNc3ccnc4cc(Cl)ccc34)ccc21`, the growth is 59.4%.

Take `O=C1C(Cl)=C(Oc2ccccc2)C(=O)c2ccccc21`: the growth was 13%.

In the case of `CCCCCCCCCCCCCCCCCc1nccn1CCO`, the growth is 91.5%.

For `N=C(N)c1ccc(-c2ccc(-c3ccccc3)o2)cc1`, the growth is -68.6% (active).

`COc1cc(C(=O)c2c(-c3ccccc3)oc3c(OC)cccc23)cc(OC)c1O`: the growth was 4.03% (active).

The record behind these values is PubChem BioAssay (NCI).
